Data taken from article PMC5540273 (PLoS ONE, 2017).

These molecules were tested on CDK4-cyclinD3.
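Also: kd values determined as follow-up on hits from a single-replicate KINOMEscan panel screen.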

SMILES | Kd [µM]
CCc1ccc(-c2ccc3c(c2)-c2n[nH]cc2S(=O)(=O)N3C)cc1 | > 10
CC(=O)c1c(C)c2cnc(Nc3ccn(C)n3)nc2n(C2CCCC2)c1=O | 0.0099
CC(=O)c1c(C)c2cnc(Nc3ccc(N4CCNCC4)cn3)nc2n(C2CCCC2)c1=O | 0.00062

Each molecule was assayed on CDK4.

SMILES | Kd [µM]
O=C1NC(=O)C(c2ccc(Cl)cc2)=C1Nc1cccc(Cl)c1 [SB-317651] | > 10
O=C(Nc1n[nH]c2cc(-c3ccsc3)ccc12)C1CC1 [SB-732932] | > 10
COc1nccc(-c2c(-c3ccc(F)cc3)ncn2CCCN2CCOCC2)n1 [SB-282852] | > 10
CNc1nc(-c2ccc3c(N)n[nH]c3c2)cc(N2C[C@@H](C(=O)NC3CCCCC3)OC[C@H]2C)n1 [GSK2375584] | > 10
